Screens as filed in PubChem.
TDP1 cell noCPT: qHTS for Inhibitors of human tyrosyl-DNA phosphodiesterase 1 (TDP1): qHTS in cells in absence of CPT; 15% of 420,000 active; AID 686978, 2013; DT40 Tdp1-/- hTDP1 cells, no CPT, ATP luminescence, 48 h; Potency, µM (highest dose often 46.2 µM), usual class: inhibitors; further: nearly all actives have a fitted effect of over 55% in size
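Luminescent ATP content (CellTiter-Glo) served as the growth readout. Knockout chicken DT40 cells expressing human TDP1 were exposed to compounds without camptothecin for a minimum 48 hr at 37 °C.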
TDP1 inh: TDP1 (human) enzyme inhibition; 0.28% of 350,000 active; Potency, µM (top dose mostly 130 µM), most hits filed as inhibitors; recombinant TDP1, AlphaScreen DNA substrate cleavage; Q9NUW8; further: nearly all actives have a fitted effect of over 40% in size
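Tdp1 1 nM final; 15 min RT w/ cpd; substrate 15 nM, 5 min; beads 10 ug/ml, 10 min; AlphaScreen read. Neg ctrl: no enzyme.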
TDP1 cell CPT: DT40-hTDP1 cell growth loss with CPT | chicken DT40 Tdp1-/-;hTDP1 cells + 20 nM CPT, ATP luminescence, 48 h | Potency, µM (titrated, usually from 46.2 µM), usual class: inhibitors | 12% of 420,000 active | AID 686979; further: nearly all actives have a fitted effect of over 55% in size
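Chicken DT40 Tdp1-/- cells stably complemented with human TDP1 were seeded at 400 cells/well in medium containing 20 nM camptothecin, exposed to pin-transferred compounds, and grown at 37 °C for at least 48 hr. Viability was read as ATP luminescence.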
VP16 counter: counter-screen for ROR gamma inhibitors: Gal4-VP16 reporter. Drosophila S2 Gal4-VP16 UAS-luciferase, luminescence, 20 h. Potency, µM (titrated, usually from 53.6 µM), actives largely listed as inhibitors. 3.5% of 310,000 active;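 further: Gal4-VP16 expression switched on by copper sulfate through the metallothionein promoter; nearly all actives have a fitted effect of over 50% in size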
RORgamma inh: inhibitors of mouse ROR gamma transcriptional activity | Drosophila S2 Gal4-RORgamma UAS-luciferase reporter, 20 h | P51450 | 5.4% of 310,000 active | Potency, µM (series often up to 53.6 µM), actives largely listed as inhibitors; further: nearly all actives have a fitted effect of over 60% in size
Target sequence (P51450 whole entry, looked up, the tested form may be a part): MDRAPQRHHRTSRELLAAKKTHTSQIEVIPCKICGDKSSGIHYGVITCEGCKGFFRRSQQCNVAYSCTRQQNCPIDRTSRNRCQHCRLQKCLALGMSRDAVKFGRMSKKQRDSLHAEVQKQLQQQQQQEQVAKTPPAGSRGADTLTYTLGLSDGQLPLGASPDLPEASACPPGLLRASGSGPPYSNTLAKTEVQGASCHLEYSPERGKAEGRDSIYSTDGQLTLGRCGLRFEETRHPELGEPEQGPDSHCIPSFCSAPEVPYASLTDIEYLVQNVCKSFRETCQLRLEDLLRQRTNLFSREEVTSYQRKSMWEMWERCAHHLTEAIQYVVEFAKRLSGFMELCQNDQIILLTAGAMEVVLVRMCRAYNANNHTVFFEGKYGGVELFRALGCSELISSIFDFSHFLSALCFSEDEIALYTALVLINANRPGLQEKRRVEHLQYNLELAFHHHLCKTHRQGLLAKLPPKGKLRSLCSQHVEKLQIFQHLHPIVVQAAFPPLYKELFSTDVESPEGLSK
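Luciferase reporter read in Schneider cells carrying Gal4-RORγ (mouse) and UAS-Photinus luciferase; cells given compound 1 h before 700 uM copper sulfate induction, then incubated 20 h at ambient temperature.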
Numbers stand for hits; – = inactive; ? = inconclusive; · = no result shown; ! = repeats disagree. The list is not random: actives were taken first. Their share in the collection is about 19%. The call rests on the fitted dose curve; in most records, active means well fitted curve in the direction sought with a large enough effect; inconclusive means small, poorly fitted or top-dose-only effect, or another doubt; inactive means no such curve, though single readings can be large; an effect the other way counts as inactive or inconclusive.

SMILES | TDP1 cell noCPT | TDP1 inh | TDP1 cell CPT | VP16 counter | RORgamma inh
NS(=O)(=O)c1cccc(NC(=O)CSc2nnc(-c3ccccc3F)n2C2CC2)c1 | – | – | – | – | –
COc1ccc(N2CCN(C(=O)C3CCN(c4nc5ccc(C)cc5[nH]4)CC3)CC2)cc1 | 8.2µM | – | 10µM | · | ·
N#C/C(=C\c1c[nH]c2ccccc12)C(=O)NC1CC1 | – | · | – | – | –
Oc1ccc(C[C@H]2CNC(=S)N2CC2CCCN2C[C@H](Cc2ccc(O)cc2)N2C[C@H](Cc3ccc(O)cc3)N(CC3CCCCC3)C2=S)cc1 (some centres undefined) | 5.8µM | · | 7.3µM | · | ·
Cc1cc([N+](=O)[O-])ccc1NC(=O)Nc1ccccc1F | ? | – | ? | – | –
CCOc1ccccc1CNS(=O)(=O)c1cc(-c2cc(C)no2)ccc1OC | – | – | ? | – | –
CCOC(=O)c1cccc(NC(=O)c2ccc3nc(Cc4ccccc4)oc3c2)c1 | 16.4µM | – | 23.1µM | · | ·
Cc1ccnc2c(O)cccc12 | 0.891µM | · | 1.26µM | · | ·
CCCCc1ccc(NC(=S)NCC2CCCO2)cc1 (centres undefined) | ? | – | – | ? | 2.8µM
CCCNC(=O)C(C)n1nc(C)c2c(C)n(-c3ccccc3)nc2c1=O (centres undefined) | – | – | – | · | ·
CCc1nc(Nc2ccc(OC)c(OC)c2)c2nnn(Cc3ccccc3Cl)c2n1 | 16µM | – | – | ? | ?
CC1(Cc2cc(Cl)ccc2C(F)(F)F)C(=O)Nc2cc(-c3ccccc3Cl)ccc21 (centres undefined) | – | · | – | · | ·
CCOC(=O)c1cc2c(=O)n3ccccc3nc2n(CC(C)C)c1=NC(=O)C(C)Oc1ccccc1 (centres undefined) | ? | – | ? | · | ·
Clc1cccc(Nc2ncnc3ccc(Br)cc23)c1 | ? | – | 26µM | – | ?
COC(=O)c1cc2c(C)[nH]c(C)c2cc(C(=O)OC)c1=O | 6.5µM | – | 7.3µM | – | –
COc1ccc(C(=O)CC(=O)c2ccc(OC)cc2)cc1 | – | · | – | 18µM | 13µM
CCc1ccccc1CC1CN(Cc2ccccc2)Cc2ccccc2N1c1ccc(OC)cc1 (centres undefined) | 12µM | · | ? | · | ·
COC(=O)c1sccc1NC(=S)Nc1cc(C)cc(C)c1 | – | – | – | 4.47µM | 5.01µM
COc1ccc(NC(=O)NCc2ccc3c(c2)OCO3)cc1OC | – | – | – | – | –
CCn1cc(S(=O)(=O)c2ccccc2)c(=O)c2cc(F)c(N3CCN(c4ccccc4)CC3)cc21 | ? | – | ? | · | ·
COCCn1c(=O)c(-c2cn(C)c3ccccc23)nc2cnc(Oc3ccc(OC)cc3)nc21 | – | · | – | – | –
CCOC(=O)C1=C(C2=CCCCC2)c2ccc(OC)cc2N(S(=O)(=O)C(F)(F)F)C1C(=O)OCC (centres undefined) | 2.31µM | – | 5.8µM | · | ·
CSc1ccc(-c2sc(Nc3ccccc3)n[n+]2-c2ccc(F)cc2)cc1 | 23µM | · | 12µM | – | ?
O=C1CCCC2=C1C(c1cccs1)Nc1ccc3ncccc3c12 (centres undefined) | ? | – | 15.8µM | – | –
CN(Cc1ccccc1)c1cc2c(c3c1ccn3C)C1CCC2O1 (centres undefined) | 18µM | · | ? | · | ·
SMILES | TDP1 cell noCPT | TDP1 inh | TDP1 cell CPT | VP16 counter | RORgamma inh
CCc1nc(OCc2ccccc2)c2sc3nc4c(cc3c2n1)COC(C)(C)C4 | ? | – | 29µM | – | –
CCOC(=O)c1sc2ncn(/N=C/c3ccc(O)c(OC)c3)c(=O)c2c1C | – | – | – | – | –
CCOc1ccc(N2C(=O)c3n[nH]c(-c4cccs4)c3C2c2cccc(F)c2)cc1 (centres undefined) | ? | – | ? | · | ·
Cc1ccc(Cc2c(-c3ccc(C#N)cc3)nc3ccc(Cl)cn23)cc1 | ? | · | – | · | ·
O=C(NC1CCCc2ccccc21)C1CCN(S(=O)(=O)N2CCCCCC2)CC1 (centres undefined) | 18.4µM | – | 13µM | – | ?
O=C(NC1CCCCC1)C(c1cccnc1)N(C(=O)CCl)c1cccc(Cl)c1 (centres undefined) | 2.1µM | – | 2.1µM | ? | 13µM
CCOC(=O)N1CCN(C(=O)c2cc(OC)c(OC)c(OC)c2)CC1 | – | · | – | – | –
O=C(Nc1ccc2nc(SCC(=O)N3CCc4ccccc43)sc2c1)c1ccc(Cl)cc1 | 12µM | – | 9.2µM | · | ·
